Each structure is given as a SMILES string. Values joined by “and” are separate entries in the source; they are usually repeats but may differ in a detail not shown here. Equal entries are not always repeated. Results filed as inconclusive are left out. Entries that show only a call come without a potency. Active and inactive are the calls of the source. Calls come from the whole dose curve.
Potency is the fitted concentration of half-maximal effect.

This experiment is described as follows: qHTS assay for small molecule agonists of the p53 signaling pathway (AID 651631). Note: nearly all actives have a fitted effect of over 15% in size. As to conditions: HCT-116 p53RE-bla reporter, beta-lactamase FRET ratio, 16 h; series mostly up to 73.3 µM. An excerpt: U.S. Tox21 Program National Center for Advancing Translational Sciences [NCATS] NIH Chemical Genomics Center [NCGC] U.S. Environmental Protection Agency [EPA] National Institutes of Environmental Health Sciences [NIEHS] National Toxicology Program [NTP] U.S. Food and Drug Administration [FDA] Tox21 Assay Overview: p53, a tumor suppressor protein, is activated following cellular insult, including DNA damage and other cellular stresses. The activation of p53 regulates cell fate by inducing DNA repair, cell cycle arrest, apoptosis, or cellular senescence. The activation of p53, therefore, is a good indicator of DNA damage and other cellular stresses. The CellSensor p53RE-bla HCT-116 cell line (Invitrogen) contains a stably integrated beta-lactamase reporter gene under control of the p53 response elements. The activation of the reporter gene under culture conditions can be detected by fluorescence intensity. This cell line was used to screen the Tox21 compound library in a 1536-well plate format and to identify agonists that activate the p53 signaling pathway.
Tox21 Assay Protocol Summary: The p53RE-bla cells were dispensed at 4,000 cells/5 ul/well in 1536-well black wall/clear bottom plates using a Multidrop dispenser. After the assay plates were incubated at a 37 C/5% CO2 incubator for 5 hours, 23 nL of compounds dissolved in DMSO, positive controls or DMSO only was transferred to the assay plate by a pin tool. The plates were incubated at 37 C for 16 hours. After 1 uL of LiveBLAzerTM B/G FRET substrate was added using a Flying Reagent Dispenser, the plates were incubated at room temperature for 2 hours, and fluorescence intensity was measured by an Envision plate reader.
On the technique in general: Quantitative high-throughput screening tests each substance at several concentrations.
Turning to `CN(C)c1ccc(C(=N)c2ccc(N(C)C)cc2)cc1`, the Potency is 4.28 µM (active) and 5.88 µM (active).
Under `OC[C@@H](O)[C@@H](O)[C@H](O)[C@@H](O)CO` stands “inactive”.
Under `Clc1ccc(Cl)c(Cl)c1Cl` stands “inactive”; under `O=[N+]([O-])c1cc(N(CCO)CCO)ccc1NCCO`, “inactive”.
For the compound `CNC[C@H](O)[C@@H](O)[C@H](O)[C@H](O)CO`, the Potency entry is “inactive”.
As to `Cn1c([N+](=O)[O-])cnc1COC(N)=O`, the Potency entry is “inactive”.
For `NCc1cccc(CN)c1`, the Potency result is “inactive”.
Under `COC(=O)c1ccc(C(=O)OC)cc1` stands “inactive”; under `C=C(C#N)C(=O)OCC`, “inactive”.
Under `CCCCC(CC)COC(=O)CCCCCCCC(=O)OCC(CC)CCCC` (stereo not given) stands “inactive”; under `CCOC(=O)[C@H](CCc1ccccc1)N[C@@H](C)C(=O)N1Cc2ccccc2C[C@H]1C(=O)O`, “inactive”; under `CCCCCCOC(C)=O`, “inactive”.
In the case of `C=C(C)C(=O)OCCCCCC`, the Potency entry is “inactive”.
As for `OCC1CCCO1` (stereo not given), the entry is “inactive”.
As for `O=C(c1cc(O)c(O)c(O)c1)c1ccc(O)c(O)c1O`, the figure is 54.3 µM (active); as for `C=CC(=O)OCCCCCCCC(C)C`, “inactive”.
For `CC(C)Cc1ccccc1`, the Potency entry is “inactive”.
For the compound `Oc1ccc(OCc2ccccc2)cc1`, the Potency was 9.02 µM (active).
Under `CC1CC(OC(=O)c2ccccc2O)CC(C)(C)C1` (stereo not given) stands “inactive”; under `O=S(=O)(O)c1cc(S(=O)(=O)O)c2c(N=Nc3ccccc3)c(O)ccc2c1`, “inactive”.
With `CC1=C(CC(=O)O)c2cc(F)ccc2/C1=C\c1ccc(S(C)=O)cc1` (stereo not given), the Potency entry is “inactive”.
Consider `O=C(c1ccc(O)cc1)c1ccc(O)cc1O`, for which the Potency was 27.6 µM (active).
On to `C=C(C)C(=O)OCC(CC)(COC(=O)C(=C)C)COC(=O)C(=C)C`, for which the Potency entry is “inactive”.
On to `Cc1cc(=O)[nH]c(C(C)C)n1`, for which the Potency result is “inactive”.
For `COCC(C)O` (stereo not given), the Potency entry is “inactive”.
For the compound `CCC(C)C=O` (stereo not given), the Potency entry was “inactive”.
As for `CC(=O)CCc1ccccc1`, the entry is “inactive”; as for `C=C1C2CCC(C2)C1(C)C` (stereo not given), “inactive”; as for `CC[Si](OC(C)=O)(OC(C)=O)OC(C)=O`, “inactive”.
Under `Cc1cc(Cc2ccc(N)c(C)c2)ccc1N` stands “inactive”.
As to `CCC(=O)O`, the Potency result is “inactive”.
For the compound `CS(=O)(=O)c1ccc([C@@H](O)[C@@H](CO)NC(=O)C(Cl)Cl)cc1`, the Potency entry was “inactive”.
As for `CCCCOCCO`, the entry is “inactive”; as for `O=C(Oc1ccccc1)c1ccc(O)cc1`, “inactive”; as for `Cc1cc(O)c2c(c1)C(=O)c1cc(O)cc(O)c1C2=O`, 10.6 µM (active).
For the compound `CCOC(=O)/C=C\C(=O)OCC`, the Potency entry was “inactive”.
As for `CCCCC(CC)COC(=O)/C=C\C(=O)OCC(CC)CCCC` (stereo not given), the Potency result was “inactive”.
Under `Oc1ccc2ccccc2c1` stands “inactive”; under `COCC(=O)O`, “inactive”; under `CCCCNC(N)=O`, “inactive”.

Values taken from PubChem BioAssay (Tox21).
